Compound activity: PubChem, National Center for Advancing Translational Sciences (NCATS)
Hits are enriched below; roughly 21% of the tested compounds scored in any of these assays.
Shiga toxin inh: Shiga toxin inhibition | Vero cells, Shiga toxin protein synthesis inhibition reporter | inhibition, % at 38.7 µM | 290,000 tested, 9.2% active; in the data active means inhibition mostly above about 28%, no sharp cut-off; inactive means mostly below about 43%
Pf growth 48h: inhibits P. falciparum growth in the first generation, 48 h | P. falciparum luciferase growth in erythrocytes, 48 h | Potency, µM (doses to about 28.7 µM), usual class: inhibitors | 310,000 tested, 5.9% active
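Here the parasites carry a stable luciferase gene and grow inside erythrocytes in Albumax-based RPMI medium with compound for one erythrocytic cycle. Activity is scored as loss of luminescent signal.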
Cycloheximide cs: counter-screen hit for Shiga toxin inhibitors, cycloheximide | cell reporter, cycloheximide protein synthesis inhibition counterscreen | max response, % | 300,000 tested, 12% active; in the data active means max response mostly above about 13%, no sharp cut-off; inactive means mostly below about 14%; further: read at 38.3 µM for the half of the compounds with a filed dose
Pf growth 96h: P. falciparum growth inhibition at 96 hours; 320,000 tested, 6.9% active; P. falciparum luciferase reporter growth, 96 h; Potency, µM (titrated, usually from 28.7 µM), most hits filed as inhibitors
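Cell-based qHTS: luciferase-tagged P. falciparum in erythrocytes (2% hematocrit, 0.05% parasitemia final) incubated with compounds for 96 hours, 37 C, 5% CO2; luciferase detection reagent then added and luminescence measured.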
HCMV antiviral: blocks human cytomegalovirus replication; HFF cells, HCMV-luciferase reporter, 72 h; stronger effect = lower value; activity change, negative = inhibition, % at 57.5 µM; 410,000 tested, 4.5% active; AID 1259415; in the data active means activity change below about -60%; inconclusive means no clear call, values can overlap the other calls; inactive means above about -39%
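Luciferase read-out from HCMV-luciferase-infected HFFs (MOI 1 PFU/cell) 72 h post infection at 37C; compounds added after 16 h cell attachment; activity normalized between buffer-only basal and Salinomycin (10uM) inhibitor controls.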
HCV inhibitor: inhibitors of hepatitis C virus infection | Huh7.5.1 HCVcc-Cre infection, luciferase reporter, 44 h | 340,000 tested, 3.4% active | Potency, µM (highest dose often 41.8 µM), hits mostly inhibitors
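Reporter virus HCVcc-Cre (~0.5 moi) infects cells exposed to compound; seeding density 1,000 cells/well with 4 h settling beforehand. Luminescence, 15 sec read, taken 44 h post-infection following a 15 min RT substrate incubation.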
Hits are given with their value; – = inactive; ? = inconclusive; · = not tested or not shown. Unless noted, the call rests on the fitted dose curve; in most records, active means well fitted inhibition curve with a large enough effect; inconclusive means small, poorly fitted or top-dose-only effect, or another doubt; inactive means no such curve, though single readings can be large or run the other way.

SMILES	Shiga toxin inh	Pf growth 48h	Cycloheximide cs	Pf growth 96h	HCMV antiviral	HCV inhibitor
CC1CCN(C(=O)c2ccc(NS(=O)(=O)c3ccc4[nH]c(=O)[nH]c4c3)cc2)CC1	·	–	·	–	-97.9	?
C/C=C/c1ccc(OCCOc2cc(C=O)ccc2OC)c(OC)c1	62.3	–	52.1	?	–	–
COc1ccc2c(C)nc(Nc3nc(C)cc(C)n3)nc2c1	–	13µM	–	4.7µM	–	–
CCc1ccc2c(c1)[C@H]1OCC[C@H]1[C@@H](c1cccs1)N2	42	–	26	–	–	?
CC(=O)c1ccc2c(c1)Cc1cc(C(C)=O)ccc1-2	134	–	31	5.2µM	–	–
C=CCN=Cc1c(C)[nH]n(-c2ccccc2)c1=O	93	–	22	–	–	–
Cc1ccc(/C=N/NC(=O)c2cc(-c3ccc(C)o3)[nH]n2)cc1	–	–	–	–	–	?
Cc1ccccc1OCC(=O)Nc1ccc(N2CCOCC2)cc1N1CCOCC1	·	9.3µM	·	?	–	?
CCOC(=O)C1=C(COC(=O)c2ccc3ccccc3c2O)NC(=O)NC1C (stereo unspecified)	·	?	·	?	–	?
O=C(CC(Cc1ccccc1)C(=O)O)Nc1ccc(Cl)c(Cl)c1 (stereo unspecified)	–	–	–	?	–	?
CCN(CC)S(=O)(=O)c1ccc(N2CCCC2)c(NC(=O)Cc2ccccc2)c1	–	?	–	?	–	?
CON(Cc1ccccc1)S(=O)(=O)c1ccccc1Br	·	·	·	·	–	·
O=C(NNC1=NCCCCC1)Nc1cccc(Cl)c1	–	–	12	–	–	–
Cc1cc(C(=O)COc2cccc3cccnc23)c(C)n1C	–	11.7µM	–	3.29µM	–	–
Cc1ccc(CC(=O)N2CCN(c3ccccc3F)CC2)cc1	–	–	13.1	?	–	–
CCOC(=O)c1c(NC(=S)Nc2ccccc2)sc(C)c1C	–	–	–	–	–	–
Cn1cc(Cl)c(-c2nc3ccccc3[nH]2)n1	71	·	26	–	–	–
Cc1ccccc1NC(=O)COC(=O)c1ccc(CSc2ccc(Cl)cc2)cc1	–	–	–	–	–	–
COc1ccc(Br)cc1/C=N/NC(=O)c1ccc(OC)c(OC)c1	–	4.1µM	–	–	–	?
CCCOc1ccc(C(=O)Nc2ccc3nn(-c4ccc(OC)c(Cl)c4)nc3c2)cc1	·	·	·	·	–	·
COc1ccc(C(=O)N(Cc2ccco2)Cc2ccco2)cc1	·	·	·	·	–	·
CCCc1cc(NC(=O)CCl)n(-c2ccccc2)n1	–	?	–	?	?	22µM
COc1ccccc1N1CCN(C(=O)c2ccc3c(=O)n(Cc4ccc5c(c4)OCO5)c(=O)[nH]c3c2)CC1	–	1.5µM	–	?	·	?
CC1Cc2cc(/C(O)=C3/C(=O)C(=O)N(CCCn4ccnc4)C3c3ccc([N+](=O)[O-])cc3)ccc2O1 (stereo unspecified)	·	·	·	·	–	–
C=C(C)COc1ccc(-c2[nH]ncc2-c2ccccc2OC)c(O)c1	–	3.3µM	–	–	–	?
SMILES	Shiga toxin inh	Pf growth 48h	Cycloheximide cs	Pf growth 96h	HCMV antiviral	HCV inhibitor
Cc1c(/C=N/NC(N)=O)c2ccccn2c1C(=O)c1ccc(F)cc1	–	–	–	?	–	–
O=C(/C=C/c1ccc(O)c(O)c1)c1ccc(O[C@@H]2O[C@H](CO)[C@@H](O)[C@H](O)[C@H]2O)c(O)c1O	–	·	–	·	·	·
Fc1ccc(N2CCN(c3ncnc4c3nc3n4CCCCC3)CC2)cc1	·	·	·	·	–	·
CCc1nc2ccccc2c(NC(=O)CN2CC(C)CC(C)C2)c1C (stereo unspecified)	–	–	–	9.3µM	–	–
CCCCCNC(=O)c1cc(S(=O)(=O)N2CCCCC2)ccc1F	–	–	–	–	-105	–
Cc1cccc(NC(=O)CCCn2nc(C)c3c(C)n(-c4ccccc4)nc3c2=O)c1C	·	·	·	·	–	·
COc1cccc(CNC(=O)COC(=O)/C=C/c2ccc(SC)cc2)c1	·	·	·	·	–	–
COc1ccc(S(=O)(=O)n2nc(C)c(S(=O)(=O)N3CCC(C)CC3)c2C)cc1C	·	·	·	·	–	·
